Screens: PubChem BioAssay, National Center for Advancing Translational Sciences (NCATS)
A selection: hits, their analogues and other compounds. The true share with any hit is near 14%.
Pf growth 48h: P. falciparum growth inhibition at 48 hours (one generation); P. falciparum luciferase growth in erythrocytes, 48 h; Potency, µM (top dose mostly 28.7 µM), for the others: at the highest dose activity change, negative = inhibition, actives largely listed as inhibitors; 310,000 compounds, 5.9% hits; further: potency means the concentration at half of the fitted maximal effect
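Luciferase-expressing parasites in RBCs, 2% Hct / 0.1% parasitemia final; RPMI 1640 + 0.5% Albumax; 37 C, 5% CO2, one generation; luminescence read-out, lower signal = inhibition.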
Pf growth 96h: P. falciparum growth inhibition at 96 hour, primary screen for plastid delayed-death inhibitors; 320,000 compounds, 6.9% hits; P. falciparum luciferase reporter growth, 96 h; Potency, µM (titrated, usually from 28.7 µM), inactives show top-dose activity change, negative = inhibition, actives largely listed as inhibitors; further: potency means the concentration at half of the fitted maximal effect
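Luminescence readout: decreased luciferase signal marks inhibited growth of reporter-expressing P. falciparum in infected red cells (2% hematocrit, 0.05% parasitemia final), exposed to compound two generations (96 h, 37 C, 5% CO2).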
Sm TGR block: blocks Schistosoma mansoni thioredoxin glutathione reductase | Q962Y6 | purified TGR, DTNB reduction, TNB absorbance 405 nm | Potency, µM (highest dose often 114 µM), for the others: at the top dose activity change, negative = inhibition, hits mostly inhibitors | 360,000 compounds, 3% hits | AID 485364; further: potency means the concentration at half of the fitted maximal effect; nearly all actives have a fitted effect of over 60% in size
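TGR 20 nM + NADPH 100 uM (dispensed conc.), cpd preinc 15 min RT; start with NADPH (500 uM addition) then DTNB (15 mM addition). Kinetic TNB absorbance, 405 nm filter. Four-parameter Hill fit across titration.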
Giardia FBPA inh: inhibitors of Giardia lamblia fructose-1,6-bisphosphate aldolase | 290,000 compounds, 0.71% hits | A8B2U2 | purified Giardia FBPA | Potency, µM (top dose mostly 59.6 µM), for the others: at the top dose activity, negative = inhibition, most hits filed as inhibitors; further: potency means the concentration at half of the fitted maximal effect; nearly all actives have a fitted effect of over 55% in size
Target sequence (A8B2U2 whole entry, looked up): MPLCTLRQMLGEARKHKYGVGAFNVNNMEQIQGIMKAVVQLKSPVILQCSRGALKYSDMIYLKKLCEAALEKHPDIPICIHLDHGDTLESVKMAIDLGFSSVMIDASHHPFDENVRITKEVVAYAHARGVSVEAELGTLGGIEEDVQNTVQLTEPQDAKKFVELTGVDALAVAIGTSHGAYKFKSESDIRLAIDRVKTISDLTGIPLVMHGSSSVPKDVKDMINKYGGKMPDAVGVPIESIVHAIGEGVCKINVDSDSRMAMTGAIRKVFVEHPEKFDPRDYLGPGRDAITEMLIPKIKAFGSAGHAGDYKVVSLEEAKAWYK
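40 nM FBPA preincubated 10 min at RT with compound (up to 57.5 uM final), then substrate plus GAPDH/TPI/NAD/arsenate coupling and diaphorase/resazurin added. Fluorescence read after 20 min at RT, 525/598 nm.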
HCMV antiviral: inhibitors of human cytomegalovirus; HFF cells, HCMV-luciferase reporter, 72 h; hits give low values; activity change, negative = inhibition, % at 57.5 µM; AID 1259415; 410,000 compounds, 4.5% hits; in the data active means activity change below about -60%; inconclusive means no clear call, values can overlap the other calls; inactive means above about -39%
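Cell-based, HFFs, 1000 cells/well, 16 h 37C; cpds in DMSO + HCMV-luc, MOI 1 PFU/cell; 72 h 37C; OneGlo luminescence after 5 min RT; norm. to buffer vs Salinomycin 10uM.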
* hit, by the source's call; ! = a repeat was not active. Unless noted, the call rests on the fitted dose curve; in most records, active means well fitted curve in the direction sought with a large enough effect; inconclusive means small, poorly fitted or top-dose-only effect, or another doubt; inactive means no such curve, though single readings can be large; an effect the other way counts as inactive or inconclusive. On the % scale 0 is the no-effect control and ±100 the full control effect.

COc1ccc(C2/C=C\CN(S(=O)(=O)c3ccc4ccccc4c3)CC(=O)N2Cc2ccc(F)cc2)cc1 (centres undefined) was read as Pf growth 48h 13µM*, Pf growth 96h inconclusive, Sm TGR block 9%, Giardia FBPA inh -1% and HCMV antiviral -31.
Screening C[C@@H]1NC(=O)/C(=C\c2ccccc2Cl)NC1=O returned Pf growth 48h -8%, Pf growth 96h 20%, Sm TGR block -1%, Giardia FBPA inh -1% and HCMV antiviral inconclusive.
Screening CCN(C)C1CN(Cc2cn(Cc3cccc(C(F)(F)F)c3)nn2)S(=O)(=O)C1 (centres undefined) returned HCMV antiviral 8.
`CCN1CCN(C(=O)c2ccc3c(Cl)c4c(nc3c2)CCCC4)CC1` gave Pf growth 48h inconclusive, Pf growth 96h -29%, Sm TGR block -21% and HCMV antiviral inconclusive.
`Cc1ccc(C)c(OCCCC(=O)NC2CCCCC2)c1` gave Pf growth 48h inconclusive, Pf growth 96h -27%, Sm TGR block -19%, Giardia FBPA inh -6% and HCMV antiviral -26.
For COc1ccc(C2=CC(c3sccc3C)n3nnnc3N2)cc1 (centres undefined) the results were Pf growth 48h 159%, Pf growth 96h 52%, Sm TGR block 35µM*, Giardia FBPA inh -13% and HCMV antiviral 65.
`COc1ccc(-n2cnc3c(sc4nc(N5CCOCC5)c5c(c43)CCCC5)c2=O)cc1` gave Pf growth 48h -2%, Pf growth 96h 2.9µM*, Sm TGR block -3%, Giardia FBPA inh 3% and HCMV antiviral 58.
O=C(CCCCC(=O)NN=Cc1ccc(Cl)cc1)NN=Cc1ccc(Cl)cc1 was read as HCMV antiviral 5.
Screening COc1ccc(NC(=O)c2ccco2)cc1NC(=O)C(C)Oc1ccc(Cl)cc1Cl (centres undefined) returned Sm TGR block 4% and HCMV antiviral -80*.
For CN(CCc1ccccc1)C(c1ccnc2ccccc12)c1nnnn1-c1ccc2c(c1)OCCO2 (centres undefined) the results were HCMV antiviral -8.
`Cc1ccc(C(=O)OCCN(C)Cc2ccccc2)cc1` gave Pf growth 48h 10%, Pf growth 96h -12%, Sm TGR block 2%, Giardia FBPA inh -13% and HCMV antiviral 9.
COc1ccc(C(O)(CCC(C)C)C(CN2CCOCC2)c2ccccc2)cc1 (centres undefined) was read as Pf growth 48h 1.7µM*, Pf growth 96h -4%, Sm TGR block -7%, Giardia FBPA inh -22% and HCMV antiviral inconclusive.
Screening NC(=O)C1CC(=O)N(Cc2ccc3c(c2)OCO3)C(=Nc2ccccc2)S1 (centres undefined) returned Pf growth 48h -20%, Pf growth 96h 15µM*, Sm TGR block -13%, Giardia FBPA inh -5% and HCMV antiviral inconclusive.
Screening COCCN1C=C(C(=O)OC)C(c2ccc(Cl)cc2)C(C(=O)OC)=C1 returned Pf growth 48h 10µM*, Pf growth 96h 0%, Giardia FBPA inh -12% and HCMV antiviral -21.
`CC(NC(=O)c1ccc(NC(=O)CC2SC(N3CCCC3)=NC2=O)cc1)c1ccc(F)cc1` (centres undefined) gave Pf growth 48h inconclusive, Pf growth 96h inconclusive, Sm TGR block -6% and HCMV antiviral 75.
O=C(N/N=C/C(Cl)=C\c1ccccc1)c1ccco1 was read as Pf growth 48h 1.9µM*, Pf growth 96h 3.7µM*, Sm TGR block -32%, Giardia FBPA inh 1% and HCMV antiviral 23.
Screening COc1ccccc1NC(=O)CN1C(=O)C2(SCC(=O)N2c2ccc(C)c(C)c2)c2ccccc21 (centres undefined) returned Sm TGR block 3% and HCMV antiviral -72*.
`COc1ccccc1C(=O)Nc1c(C(=O)N(CCN(C)C)Cc2ccco2)oc2ccccc12` gave Pf growth 48h inconclusive, Pf growth 96h 10µM*, Sm TGR block -4% and HCMV antiviral -82*!.
